# Assay results published in PubChem BioAssay (NCATS).
# Records with an inconclusive call do not appear. Where a call stands in place of a potency, no number is given. A number with no mark means an inactive call. The source made the active and inactive calls. Calls come from the whole dose curve; as a rule, active = well fitted curve in the direction sought with a large enough effect; inconclusive = small, poorly fitted or top-dose-only effect, or another doubt; inactive = no such curve, though single readings can be large; an effect the other way counts as inactive or inconclusive.
# Tests used:
# [1] = target: Glutathione peroxidase 1 (Homo sapiens) (UniProt P07203); assay: Primary qHTS Assay for Inhibitors of Recombinant Selenoprotein Glutathione Peroxidase 1 (GPX1) (AID 1845191); note: nearly all actives have a fitted effect of over 65% in size
# Chain of Glutathione peroxidase 1 (Homo sapiens) (P07203 whole entry, looked up): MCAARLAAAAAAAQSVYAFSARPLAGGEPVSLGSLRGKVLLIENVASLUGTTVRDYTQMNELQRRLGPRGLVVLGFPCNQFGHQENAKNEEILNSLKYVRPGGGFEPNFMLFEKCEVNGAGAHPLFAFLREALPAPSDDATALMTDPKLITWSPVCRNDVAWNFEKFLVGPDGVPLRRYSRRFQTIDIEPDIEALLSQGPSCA
# Summary of the method: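 GR-coupled readout: NADPH consumption tracked by fluorescence, ex 340/em 450 nm, at t=0 and after 15 min at RT. Final mix 10 nM GPX1, 1 mM GSH, 0.5 mM CHP, 0.5 mM NADPH, 100 nM GR, 0.01% BSA, following 30 min enzyme–compound preincubation.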
# [2] = target: Phospholipid hydroperoxide glutathione peroxidase GPX4 (Homo sapiens) (UniProt P36969); assay: Primary qHTS Assay for Inhibitors of Recombinant Selenoprotein Glutathione Peroxidase 4 (GPX4) (AID 1845192); note: nearly all actives have a fitted effect of over 65% in size
# Chain of Phospholipid hydroperoxide glutathione peroxidase GPX4 (Homo sapiens) (P36969 whole entry, looked up): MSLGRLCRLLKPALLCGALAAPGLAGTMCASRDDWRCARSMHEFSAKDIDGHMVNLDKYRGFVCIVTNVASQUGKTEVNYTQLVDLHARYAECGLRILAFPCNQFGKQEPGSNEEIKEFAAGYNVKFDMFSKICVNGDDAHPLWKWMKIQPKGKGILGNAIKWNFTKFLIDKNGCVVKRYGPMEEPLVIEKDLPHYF
# Summary of the method: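 Steps: GPX4 plus compound, 30 min RT; add GR/GSH/NADPH master mix; start with cumene hydroperoxide; read 340/450 nm fluorescence at 0 and 15 min. Finals were 200 nM GPX4, 1 mM GSH, 0.5 mM CHP, 0.5 mM NADPH, 100 nM GR.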
# [3] = Quantitative High-Throughput drug screen in 47 multiple myeloma cell lines against the NCATS MIPE library collection: Delta47_JCRB cell viability assay (AID 1918925; note: nearly all actives have a fitted effect of over 45% in size; note: potency is the fitted concentration of half-maximal effect)
# Summary of the method: (§1)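 qHTS of the MIPE 4.0 collection: 500 myeloma cells/well, 48 h drug exposure at 37C in 5% CO2, then CellTiter-Glo for 5 min at room temperature before luminescence reading.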
# [4] = Quantitative High-Throughput drug screen in 47 multiple myeloma cell lines against the NCATS MIPE library collection: AMO1_DSMZ cell viability assay (AID 1918927; note: nearly all actives have a fitted effect of over 30% in size; note: potency is the fitted concentration of half-maximal effect)
# Summary of the method: as §1
# [5] = Quantitative High-Throughput drug screen in 47 multiple myeloma cell lines against the NCATS MIPE library collection: ARD_JJKsccE7 cell viability assay (AID 1918929; note: potency is the fitted concentration of half-maximal effect)
# Summary of the method: as §1
# [6] = Quantitative High-Throughput drug screen in 47 multiple myeloma cell lines against the NCATS MIPE library collection: Karpas620_DSMZ cell viability assay (AID 1918959); note: nearly all actives have a fitted effect of over 30% in size; note: potency is the fitted concentration of half-maximal effect
# Summary of the method: (§2)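 Steps: seed 500 cells per well; pin-transfer MIPE 4.0 library; incubate 48 h at 37C, 5% CO2, humidified; add CellTiter-Glo, 5 min room temperature; read luminescence.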
# [7] = Quantitative High-Throughput drug screen in 47 multiple myeloma cell lines against the NCATS MIPE library collection: KMM1_JCRB cell viability assay (AID 1918960); note: nearly all actives have a fitted effect of over 30% in size; note: potency is the fitted concentration of half-maximal effect
# Summary of the method: (§3)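 CellTiter-Glo luminescence after 48 h exposure gives viability, scaled between DMSO-only (100%) and media-only (0%) controls. Library compounds are pinned onto 500 myeloma cells per well, incubated at 37C with 5% CO2.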
# [8] = Quantitative High-Throughput drug screen in 47 multiple myeloma cell lines against the NCATS MIPE library collection: EJM_DSMZ cell viability assay (AID 1918926; note: nearly all actives have a fitted effect of over 30% in size; note: potency is the fitted concentration of half-maximal effect)
# Summary of the method: as §1
# [9] = Quantitative High-Throughput drug screen in 47 multiple myeloma cell lines against the NCATS MIPE library collection: ARP1_JJKsccF8 cell viability assay (AID 1918928; note: nearly all actives have a fitted effect of over 40% in size; note: potency is the fitted concentration of half-maximal effect)
# Summary of the method: as §3
# [10] = Quantitative High-Throughput drug screen in 47 multiple myeloma cell lines against the NCATS MIPE library collection: Karpas417_ECACC cell viability assay (AID 1918961); details: Karpas417 myeloma viability, CellTiter-Glo ATP luminescence, 48 h; viability (% of DMSO): at 45.8 µM (top of the series); note: potency is the fitted concentration of half-maximal effect
# Summary of the method: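 CellTiter-Glo luminescence (ATP) after 48 h compound exposure, 37C/5% CO2; 500 cells/well; MIPE 4.0 approved/investigational drugs pinned in; DMSO = 100%, media only = 0% viability.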
# [11] = Quantitative High-Throughput drug screen in 47 multiple myeloma cell lines against the NCATS MIPE library collection: FR4_PLB cell viability assay (AID 1918924; note: nearly all actives have a fitted effect of over 35% in size; note: potency is the fitted concentration of half-maximal effect)
# Summary of the method: as §2
smiles,measurement,setting,value
CC(=O)[C@H]1CC[C@H]2[C@@H]3CC=C4C[C@@H](O)CC[C@]4(C)[C@H]3CC[C@]12C,Potency,[1],inactive
same,Potency,[2],inactive
same,Potency,[3],inactive
same,Potency,[4],inactive
same,Potency,[5],inactive
same,Potency,[6],inactive
same,Potency,[7],inactive
Cc1ccnc2c1NC(=O)c1cccnc1N2C1CC1,Potency,[1],inactive
same,Potency,[2],inactive
same,Potency,[3],20.9 µM (active)
same,Potency,[8],inactive
same,Potency,[9],inactive
same,Potency,[6],inactive
Cc1oc(=O)oc1CN1CCN(c2cc3c(cc2F)c(=O)c(C(=O)O)c2n3C(C)S2)CC1 (stereo unspecified),Potency,[1],inactive
same,Potency,[2],inactive
same,Potency,[3],inactive
same,Potency,[4],inactive
same,Potency,[9],14.8 µM (active)
same,Potency,[5],inactive
same,Potency,[6],inactive
same,Potency,[7],inactive
O=C(O)CSCC(=O)NC1CCSC1=O (stereo unspecified),Potency,[1],inactive
same,Potency,[2],inactive
same,Potency,[3],inactive
same,Potency,[8],inactive
same,Potency,[9],inactive
same,Potency,[5],inactive
same,Potency,[6],inactive
NC(N)=NC(N)=NCCc1ccccc1,Potency,[1],inactive
same,Potency,[2],inactive
same,Potency,[3],9.35 µM (active)
same,Potency,[8],4.69 µM (active)
same,Potency,[9],14.8 µM (active)
CO[C@@H]1[C@@H](OC(N)=O)[C@@H](O)[C@H](Oc2ccc3c(O)c(NC(=O)c4ccc(O)c(CC=C(C)C)c4)c(=O)oc3c2C)OC1(C)C,Potency,[1],inactive
same,Potency,[2],inactive
same,Potency,[3],5.26 µM (active)
same,Potency,[9],0.935 µM (active)
COc1ccc(C(=O)CC(=O)c2ccc(C(C)(C)C)cc2)cc1,Potency,[1],inactive
same,Potency,[2],inactive
same,Potency,[8],1.48 µM (active)
same,Potency,[4],1.87 µM (active)
same,Potency,[9],10.5 µM (active)
same,Potency,[5],18.7 µM (active)
same,Potency,[6],4.18 µM (active)
same,Potency,[7],7.43 µM (active)
CCOC(=O)c1ccc(C#Cc2ccc3c(c2)C(C)(C)CCS3)nc1,Potency,[1],inactive
same,Potency,[2],inactive
same,Potency,[4],inactive
same,Potency,[5],inactive
same,Potency,[6],inactive
same,Potency,[7],inactive
same,viability (% of DMSO),[10],132% (active)
CCn1cc(C(=O)O)c(=O)c2cc(F)c(N3CCNCC3)nc21,Potency,[1],inactive
same,Potency,[2],inactive
same,Potency,[3],inactive
same,Potency,[8],inactive
same,Potency,[6],inactive
same,Potency,[7],inactive
CC(=O)CC(c1ccccc1)c1c(O)c2ccccc2oc1=O (stereo unspecified),Potency,[1],inactive
same,Potency,[2],inactive
same,Potency,[9],inactive
same,Potency,[5],inactive
same,Potency,[6],inactive
same,Potency,[7],inactive
C[C@@H](CN1CC(=O)NC(=O)C1)N1CC(=O)NC(=O)C1,Potency,[1],inactive
same,Potency,[11],inactive
same,Potency,[7],inactive
same,Potency,[10],0.0526 µM (active)
COc1cccc(N(C)C(=S)Oc2ccc3c(c2)CCCC3)n1,Potency,[1],inactive
same,Potency,[11],inactive
same,Potency,[3],inactive
same,Potency,[8],inactive
same,Potency,[5],23.5 µM (active)
CCn1cc(C(=O)O)c(=O)c2cc(F)c(N3CCNCC3)cc21,Potency,[1],inactive
same,Potency,[3],inactive
same,Potency,[4],inactive
same,Potency,[9],8.33 µM (active)
same,Potency,[5],inactive
same,Potency,[6],inactive
same,Potency,[7],inactive
same,Potency,[10],inactive
Cc1nnc(NS(=O)(=O)c2ccc(N)cc2)s1,Potency,[1],inactive
same,Potency,[11],inactive
same,Potency,[4],1.87 µM (active)
same,Potency,[9],20.9 µM (active)
same,Potency,[6],1.66 µM (active)
same,Potency,[7],1.18 µM (active)
O=C(O)c1ccc(-n2nc(-c3ccccc3O)nc2-c2ccccc2O)cc1,Potency,[1],inactive
same,Potency,[11],23.5 µM (active)
same,Potency,[4],29.6 µM (active)
same,Potency,[10],inactive
COc1ccc2c(c1)c(CC(=O)OCC(=O)O)c(C)n2C(=O)c1ccc(Cl)cc1,Potency,[1],inactive
same,Potency,[11],inactive
same,Potency,[4],inactive
same,Potency,[9],inactive
same,Potency,[6],inactive
same,Potency,[7],inactive
NS(=O)(=O)c1cc2c(cc1Cl)NC(C(Cl)Cl)NS2(=O)=O (stereo unspecified),Potency,[1],inactive
same,Potency,[11],inactive
same,Potency,[8],inactive
same,Potency,[4],inactive
same,Potency,[9],inactive
same,Potency,[5],inactive
same,Potency,[6],inactive
same,Potency,[7],inactive
N[C@@H](C(=O)N[C@@H]1C(=O)N2C(C(=O)O)=C(Cl)CS[C@H]12)c1ccccc1,"activity change, negative = inhibition",[2],3.64% [at 9.73 µM]
same,Potency,[3],inactive
same,Potency,[4],inactive
same,Potency,[9],inactive
same,Potency,[5],inactive
same,Potency,[7],inactive
C[C@@H](NCCCc1cccc(C(F)(F)F)c1)c1cccc2ccccc12,Potency,[1],inactive
same,Potency,[11],inactive
same,Potency,[3],inactive
same,Potency,[9],inactive
same,Potency,[7],inactive
